Test results from PubChem BioAssay (NCATS).

Biological target: Glucocorticoid receptor (Homo sapiens) (UniProt P04150)
Experiment: GR-EFC Redistribution (AID 451)
Details: CHO-K1 GR-EFC translocation, beta-gal luminescence, 2 h; calls by dose curve
From the text: NIH Molecular Libraries Screening Centers Network [MLSCN]
NIH Chemical Genomics Center [NCGC]
The glucocorticoid receptor (GR) is a cytoplasmic receptor that belongs to the nuclear receptor family of ligand-dependent transcription factors. Upon glucocorticoid binding to its receptor, the glucocorticoid-GR complex translocates into the nucleus, where it binds as a dimer to specific DNA sequences (glucocorticoid response elements), enhancing or suppressing transcription of a wide variety of glucocorticoid-responsive genes. In addition to their important roles in normal physiology and metabolism, glucocorticoids are administered exogenously as treatments for a wide variety of allergic, autoimmune, and neoplastic conditions. Identification of compounds that modulate aspects of GR signalling would be useful in dissecting glucocorticoid response pathways as well as developing GR modulators with more targeted clinical effects.
Traditionally, GR modulators have been identified using receptor binding or direct transactivation assays. However, assays for glucocorticoid-dependent nuclear translocation can also be used to screen for compounds affecting GR signaling.
Immunocytochemical staining has been used to assay for GR translocation, but is not suitable for high throughout screening due to the multiple reagent addition and wash steps required. Recently, a novel cell-based GR assay in Enzyme Fragment Complementation (EFC) format was developed by DiscoveRx (Fremont, CA). The assay uses EFC of b-galactosidase (b-gal) as an indicator of GR-translocation in engineered CHO-K1 biosensor cells. The enzyme acceptor (EA) fragment of b-gal resides in the nucleus , as designed through the use of a proprietary set of sequence additions and modifications. The small peptide enzyme donor (ED) fragment of b-gal is fused directly to the C-terminus of GR, and is localized in the cytoplasm is the absence of receptor signaling. Upon binding to a GR ligand, the complex translocates to the nucleus, where intact enzyme activity is restored by complementation and b-gal activity is detected. We optimized this GR-EFC assay in homogenous 1536-well plate assay format for high throughput screening.
NCGC Assay Protocol Summary:
CHO-K1 cells stably expressing NLS-enzyme acceptor fragment (EA) of b-gal and GR-enzyme donor (ED) fragment of b-gal were maintained in F12 medium (Invitrogen, Carlsbad, CA) at 37 Celsius degrees under a humidified atmosphere containing 5% CO2 and 95% air. The medium contained 10% FBS, 2 mM L-glutamine, 50 U/ml penicillin 50 ug/ml streptomycin, and 250 ug/ml hygromycin and 500 ug/ml G418 (Invitrogen).
GR-translocation was measured beta-gal enzyme activity using the PathHunter Detection Kit containing cell membrane permeablizing reagent and beta-gal substrate (DiscoveRx, Fremont, CA). All compounds were screened as titrations from 0.6 nM to 46 uM final concentration. The assay was performed in 1536-well format as follows:
5 uL cell suspension (1,000 cells)/well
Incubation at 37 Celsius degrees for two hours
1.25 uL 1X detection buffer from the kit supplied by DiscoveRx
Incubation at room temperature for one hour
Read plate in luminescence mode in ViewLux plate reader (PerkinElmer)
Keywords: NIH Roadmap, MLSCN, MLI, MLSMR, GR-EFC, GREFC, qHTS, NCGC
Potency means the concentration at half of the fitted maximal effect.

Chain of Glucocorticoid receptor (Homo sapiens) (P04150 whole entry, looked up): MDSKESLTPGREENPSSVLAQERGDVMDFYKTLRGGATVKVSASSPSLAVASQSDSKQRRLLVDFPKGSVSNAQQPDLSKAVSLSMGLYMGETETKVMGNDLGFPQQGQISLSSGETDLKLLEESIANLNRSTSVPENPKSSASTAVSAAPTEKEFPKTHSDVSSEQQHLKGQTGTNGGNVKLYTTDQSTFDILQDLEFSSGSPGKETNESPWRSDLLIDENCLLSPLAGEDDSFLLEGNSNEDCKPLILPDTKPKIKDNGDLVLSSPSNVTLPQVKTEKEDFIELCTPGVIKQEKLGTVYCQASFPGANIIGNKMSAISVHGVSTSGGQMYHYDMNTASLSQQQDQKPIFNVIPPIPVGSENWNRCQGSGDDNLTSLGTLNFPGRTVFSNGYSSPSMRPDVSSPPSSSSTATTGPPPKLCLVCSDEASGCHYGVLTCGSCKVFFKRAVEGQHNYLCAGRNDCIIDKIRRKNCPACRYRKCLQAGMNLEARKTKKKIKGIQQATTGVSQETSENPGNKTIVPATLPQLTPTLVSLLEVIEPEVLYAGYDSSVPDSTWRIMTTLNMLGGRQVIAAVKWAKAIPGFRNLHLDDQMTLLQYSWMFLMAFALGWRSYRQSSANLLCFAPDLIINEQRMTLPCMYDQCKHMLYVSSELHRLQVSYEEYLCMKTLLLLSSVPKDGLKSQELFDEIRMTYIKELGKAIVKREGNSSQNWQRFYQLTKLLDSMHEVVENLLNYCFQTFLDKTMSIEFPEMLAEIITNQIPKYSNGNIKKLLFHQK

Potency, inactive:
Nc1ccc(S(=O)(=O)c2ccc(NC(=O)c3cccnc3)cc2)cc1 > 9.22 µM, NC(=O)SCC(=O)Nc1ccc2ncccc2c1 > 9.22 µM, Cc1c(N2CCCC2)cc2c(c1NC(=O)c1ccccc1Cl)C(C)(C)CC2(C)C > 9.22 µM, CO[C@@H]1/C=C\O[C@]2(C)Oc3c(C)c(O)c4c(O)c(c(CN5CCN(C)CC5)c(O)c4c3C2=O)NC(=O)/C(C)=C\C=C[C@@H](C)[C@@H](O)[C@H](C)[C@@H](O)[C@H](C)[C@H](OC(C)=O)[C@@H]1C > 9.22 µM, O=C(C[C@@H](C(=O)O)N1CCOCC1)c1ccccc1 > 9.22 µM, O=C(c1cc(Br)ccc1O)c1cc(Br)ccc1O > 9.22 µM, NC(N)=N/N=C(\c1ccc(Cl)cc1)C1CC1 > 9.22 µM, NCCSCCC(=O)O > 9.22 µM, Cc1cc(=O)[nH]c2cc3oc4ccccc4c3cc12 > 9.22 µM, COc1ncc2nc(CCc3ccccc3)c(=O)n(C)c2n1 > 46 µM, CC(C)(CO)N1CCN(C(=S)Nc2ccccc2)CC1 > 9.22 µM, O=C(O)CCc1nc(-c2ccccc2-n2cccc2)no1 > 9.22 µM, NS(=O)(=O)c1ccc(NC(=O)Nc2cccc3ccccc23)cc1 > 9.22 µM, Cn1cnc([N+](=O)[O-])c1Sc1nnc(-c2cccnc2)n1C > 9.22 µM, CN1CCc2cc(Cl)c(O)cc2[C@H](c2ccccc2)C1 > 46 µM, COc1cc2nc(N3CCN(C(=O)OCc4ccccc4)[C@H](C(=O)NC(C)(C)C)C3)nc(N)c2cc1OC > 46 µM, Nc1nc(Cl)nc2c1ncn2[C@@H]1O[C@@H](COP(=O)(O)OP(=O)(O)OP(=O)(O)O)[C@@H](O)[C@H]1O > 46 µM, NS(=O)(=O)c1cc(C(=O)O)c(O)c2ccccc12 > 9.22 µM, O=C(CSc1nc2ccccc2s1)c1sc2sc3ccccc3[n+]2c1O > 9.22 µM, CN1CCC[C@H](C(=O)OCC(=O)[C@]2(O)CC[C@@H]3[C@H]4CCC5=CC(=O)CC[C@@]5(C)[C@H]4[C@@H](O)C[C@]32C)C1 > 9.22 µM, COc1ccc2c(c1)[n+]([O-])c(/C(C)=N/NC(N)=S)c(C)[n+]2[O-] > 9.22 µM, CN(C)C(=O)C1CCN(Cc2c[nH]c3ccccc23)CC1 > 9.22 µM, CCN(CC)CC[n+]1ccc2c(C)c3[nH]c4ccccc4c3c(C)c2c1 > 9.22 µM, CC1(C)CCC(NC(=O)[C@H](N)CCC(=O)O)CC1 > 46 µM, S=C1N[C@H](c2ccccc2)N[C@H](c2ccccc2)S1 > 9.22 µM, c1ccc(SC(Sc2ccccc2)c2ccc3c(c2)OCO3)cc1 > 9.22 µM, Cc1cc(Cc2cc(C)cc(C(C)(C)C)c2O)c(O)c(Cc2cc(C)cc(C(C)(C)C)c2O)c1 > 9.22 µM, O=C(O)C[C@H](Cc1ccccc1)C(=O)O > 9.22 µM, Cc1ccc(S(=O)(=O)Oc2cc(S(=O)(=O)O)cc3cc(S(=O)(=O)O)cc(N)c23)cc1 > 9.22 µM, CN(C)CC(CN(C)C)c1ccccn1 > 9.22 µM, Nc1ncnc2c1nc(-c1ccccc1)n2[C@H]1O[C@@H](CO)[C@@H](O)[C@H]1O > 9.22 µM, COCCn1c(=O)c(-c2ccc(OC)cc2)nc2cnc(Oc3ccccc3)nc21 > 46 µM, Cc1ccc([C@@H](O)c2cnc(C)n2Cc2ccccc2)cc1 > 9.22 µM, O=C(O)c1cc(-c2ccc3cc4c(cc3c2)OCO4)nc2ccccc12 > 9.22 µM, Cc1ccc2ccccc2c1CSc1nc(N)nc2c1ncn2CC(C)C > 9.22 µM, c1ccc2c[n+](CCCC[n+]3ccc4ccccc4c3)ccc2c1 > 9.22 µM, O=C(O)C[C@H]1OCC=C2C[N@@+]3([O-])CC[C@]45c6ccccc6N[C@@H]4[C@@H]1[C@H]2C[C@H]53 > 9.22 µM, Nc1nc(-c2cc(-c3cccc4ccccc34)nc(N)n2)cc(-c2cccc3ccccc23)n1 > 9.22 µM, Cc1ccc(C2=Nc3ccccc3S[C@@H](c3cccc([N+](=O)[O-])c3)C2)cc1 > 9.22 µM, OCCNc1ncnc2nc[nH]c12 > 9.22 µM
